Here are results for 17 compounds from PubChem BioAssay (NCATS).

Molecules are shown by their SMILES. Results filed as inconclusive are left out. Entries that show only a call come without a potency. Calls of active or inactive are those of the source. Calls come from the whole dose curve; as a rule, active = well fitted cell-killing curve with a large enough effect; inconclusive = small, poorly fitted or top-dose-only effect, or effect the other way; inactive = no such curve, though single readings can be large or run the other way.
Potency is the fitted concentration of half-maximal effect.

A short description of this assay: Quantitative High-Throughput drug screen in 47 multiple myeloma cell lines against the NCATS MIPE library collection: KMS26_JCRB cell viability assay (AID 1918975). Note: nearly all actives have a fitted effect of over 45% in size. Conditions: KMS26 myeloma cells viability, CellTiter-Glo ATP, 48 h; series mostly up to 45.8 µM. In outline: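 Relative luminescence from CellTiter-Glo served as the viability signal, referenced to DMSO-treated (100%) and cell-free medium (0%) controls. Treatment lasted 48 hours at 37C with 500 cells per well.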
For orientation: In ATP-based viability assays light output follows the ATP content of the culture.
Take `CC(C)[C@H](N)C(=O)OCCOCn1cnc2c(=O)[nH]c(N)nc21`: the Potency result was “inactive”.

Take `C=CCc1cc(OC)c(O)c(C(=O)NCCO)c1`: the Potency entry is “inactive”.

For `Nc1cc(C(Cl)=C(Cl)Cl)c(S(N)(=O)=O)cc1S(N)(=O)=O`, the Potency entry was “inactive”.

On to `CC(=O)O[C@H]1C(=O)[C@@]2(C)C([C@H](OC(=O)c3ccccc3)[C@]3(O)C[C@H](OC(=O)[C@H](O)[C@@H](NC(=O)c4ccccc4)c4ccccc4)C(C)=C1C3(C)C)[C@]1(OC(C)=O)CO[C@@H]1C[C@@H]2O` (some centres not stated), for which the Potency result is “inactive”.

On to `CN1C(C(=O)Nc2ccccn2)=C(O)c2sccc2S1(=O)=O`, for which the Potency result was “inactive”.

Regarding `CCN(CCO)CCCC(C)Nc1ccnc2cc(Cl)ccc12` (configuration not stated), the Potency result is “inactive”.

As for `O=C1c2c(O)cc(O)cc2OC(c2ccc(O)c(O)c2)C1O` (configuration not stated), the Potency entry is “inactive”.

As for `COc1cc(Nc2c(C#N)cnc3cc(OCCCN4CCN(C)CC4)c(OC)cc23)c(Cl)cc1Cl`, the Potency was 18.7 µM (active).

Consider `CCN(CC)C(=S)SSC(=S)N(CC)CC`, for which the Potency is 0.0105 µM (active).

On to `COc1cc(C(C)=O)ccc1OCCCN1CCC(c2noc3cc(F)ccc23)CC1`, for which the Potency was 0.0074 µM (active).

As to `Cc1cccc(C)c1OCC(=O)N[C@@H](Cc1ccccc1)[C@@H](O)C[C@H](Cc1ccccc1)NC(=O)[C@H](C(C)C)N1CCCNC1=O`, the Potency was 18.7 µM (active).

Regarding `CCCOc1ccc2nc(NC(=O)OC)[nH]c2c1`, the Potency is 1.05 µM (active).

Consider `COc1ccc2cc([C@H](C)C(=O)O)ccc2c1`, for which the Potency entry is “inactive”.

Regarding `CC(=O)NC[C@H]1CN(c2ccc(N3CCOCC3)c(F)c2)C(=O)O1`, the Potency result was “inactive”.

Consider `CC(C)C[C@H](NC(=O)[C@H](Cc1ccccc1)NC(=O)c1cnccn1)B(O)O`, for which the Potency was 0.0148 µM (active).

Turning to `CCCCC(CC)COC(=O)C(C#N)=C(c1ccccc1)c1ccccc1` (configuration not stated), the Potency result is “inactive”.

In the case of `CN(C)C(=O)[C@H](O)[C@H](Cc1ccccc1)NC(=O)c1cc2cc(Cl)ccc2[nH]1`, the Potency was 20.9 µM (active).
